# Assay results taken from PubChem BioAssay (NCATS).
# Records with an inconclusive call do not appear. Unmarked numbers belong to inactive results. Active and inactive are the calls of the source. The call rests on the fitted dose curve; in most records, active means well fitted inhibition curve with a large enough effect; inconclusive means small, poorly fitted or top-dose-only effect; inactive means no such curve, though single readings can be large or run the other way.
# Test: Primary qHTS for small molecule stabilizers of the endoplasmic reticulum resident proteome: Secreted ER Calcium Modulated Protein (SERCaMP) assay (AID 1508630)
# Details: SH-SY5Y GLuc-SERCaMP (Gaussia luciferase released on ER calcium loss) secretion, thapsigargin, luminescence; series mostly up to 38.4 µM; activity change, negative = inhibition: at the top concentration
# Summary of the method: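 GLuc-SERCaMP-expressing SH-SY5Y cells, pretreated 16 h with compound, are challenged with thapsigargin to empty ER calcium stores; after 4 h, coelenterazine is added directly to the medium and luminescence is imaged.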
# On the % scale 0 is the no-effect control and ±100 the full control effect.
Compound,"activity change, negative = inhibition",outcome
CC1(C(=O)O)C2CCC(O2)C1(C)C(=O)O (configuration not stated),107%,–
CCCN1CCc2cccc3c2[C@H]1Cc1ccc(O)c(O)c1-3,-22.1%,–
CCCN(CCC)CCc1c[nH]c2ccc(C(N)=O)cc12,–,inactive
CCn1cnc2c(Nc3cccc(Cl)c3)nc(N[C@@H]3CCCC[C@@H]3N)nc21,299%,–
C[C@@H]1O[C@@H](O[C@H]2C[C@@H](O)[C@]3(CO)[C@@H]4C(CC[C@]3(O)C2)[C@@]2(O)CC[C@H]([C@@H]3COC(=O)C3)[C@@]2(C)C[C@H]4O)[C@H](O)[C@H](O)[C@H]1O (some centres not stated),29.3%,–
CCCn1c(=O)c2[nH]c(C3CCCC3)nc2n(CCCOC(=O)c2ccc(S(=O)(=O)F)cc2)c1=O,20.9%,–
CCCN(CCC)[C@@H]1CCc2cccc(O)c2C1,–,inactive
NC(=O)c1cc(N2CC2)c([N+](=O)[O-])cc1[N+](=O)[O-],-21%,–
CNc1ccc2oc(C[C@H]3O[C@@]4(CC[C@H]3C)O[C@H]([C@H](C)C(=O)c3ccc[nH]3)[C@H](C)C[C@H]4C)nc2c1C(=O)O,306%,–
CC(=O)NBr,-4.58%,–
C/C(O)=C(\C#N)C(=O)Nc1cc(Br)ccc1Br,50.9%,–
O=c1ccc2[nH]cc(C3=CCNCC3)c2[nH]1,-18.4%,–
